From PubChem BioAssay AID504336 (NMMLSC, 2011)
Active and inactive are the calls of the source.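 The calls were made as follows: active = compounds whose GFP signal falls below 65% of the DMSO control level; inconclusive = fewer than 70 yeast cells counted in the well; inactive = the rest.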

assay: TOR branch reporter RPL19A-GFP response – cell-based, S. cerevisiae, third cherry pick, flow cytometry, confirmation (AID 504336);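 also: median GFP fluorescence of all gated yeast cells by flow cytometry; ratio of well median fluorescence to plate mean of DMSO wells with DMSO = 100%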; details: S. cerevisiae RPL19A-GFP strain, 3 h, at 10 µM, stronger effect = lower value

Row | SMILES | GFP response relative to DMSO
1 | CCN1CCN(c2ncnc3ccc(Br)cc23)CC1 | 100% (inactive)
2 | CN(C)C(=O)Oc1ccc(Cl)c2cccnc12 | 101% (inactive)
3 | CN1CCN(c2ncnc3ccc(Br)cc23)CC1 | 99.3% (inactive)
4 | C/C(O)=C(\C#N)C(=O)Nc1cc(Br)ccc1Br | 97.5% (inactive)
5 | Cc1ccc2c(c1N)C(=O)c1ccccc1C2=O | 101% (inactive)
6 | CN(C)C(=O)Oc1ccnc2cc(Cl)ccc12 | 102% (inactive)
